Our source for the Inhibition values is ChEMBL document CHEMBL4513135, “CO-ADD screening of IQOG CSIS (Spain) compounds”.

Potency and affinity values are given separately.

The subject of test [1] is Klebsiella pneumoniae. The conditions noted are these: Concentration 32 ug.mL-1; ASSAY_TEST Inhibition of Bacterial Growth; detection method Absorption (OD600); MEDIA CAMHB; plate type 384well; NBS; CORNING #3640; time 18 hr.
For test [2], the system named is Candida albicans. The conditions noted are these: 32 ug/mL.
For test [3], the system named is Cryptococcus neoformans. The conditions noted are these: Concentration 32 ug.mL-1; ASSAY_TEST Inhibition of Fungal Growth; detection method Resazurin; Absorption (OD600-OD570); plate type 384well; NBS; CORNING #3640.

Regarding `CCOC(=O)C1=C(C)NC(N)=C(C#N)C1c1ccc([N+](=O)[O-])cc1` (stereo not given), the Inhibition in test [1] was 14.21%; in test [2] it was 2.04%; in test [3] it was -47.11%.
For `COc1ccc(C2c3c(nc4c(c3N)CCCC4)Oc3ccc4ccccc4c32)cc1` (stereo not given), in that order: 8.01%, 0.67% and 1.85%.
As to `Cc1ccc(C2c3ccc4ccccc4c3Oc3nc4c(c(N)c32)CCCC4)cc1` (stereo not given), the values for the Inhibition in test [1], in test [2] and in test [3] were -8.56%, 2.81% and 5.66%, respectively.
Regarding `O=C(N/N=C/c1c[nH]c2ccccc12)C(c1ccccc1)c1ccccc1`, the Inhibition in test [1] is 10.97%; in test [2], 1.46%; in test [3] it was -1.94%.
Taken in the same sequence, the figures for `COC(=O)C(C#N)=Cc1ccccc1` were 12.71%, 3.86% and -2.58%.
Taken in the same sequence, the figures for `Clc1ccc(-c2cn3ccccc3n2)cc1` were 18.54%, -1.23% and -7.53%.
For `COc1ccc(C2C(C#N)=C(N)Oc3[nH]nc(C)c32)cc1` (stereo not given), in that order: -10.09%, 1.54% and -3.79%.
`CC(=O)NC=C1C(=O)OC(C)(C)OC1=O`: the values for the Inhibition in test [1], in test [2] and in test [3] were 18.67%, 0.54% and -4.92%, respectively.
For `O=C1SC(SCc2ccccc2)=NC1=Cc1ccccc1`, the Inhibition was 8.07% in test [1], 1.92% in test [2] and -3.98% in test [3].
For `CC#CCN(C)Cc1cc2cc(OCc3ccccc3)ccc2n1C.O=C(O)C(=O)O`, in that order: 22.38%, 3.08% and -0.27%.
Taken in the same sequence, the figures for `c1ccc(CNc2ncnc3c2cnn3-c2ccccc2)cc1` were -0.11%, 0.45% and -6.46%.
Take `N#Cc1c(N)nc(NCc2ccccc2)c(C#N)c1-c1ccccc1`: the Inhibition is -1.47% in test [1], 0.34% in test [2] and -28.27% in test [3].
Turning to `C=C1CN(C)c2c(C#N)c(-c3ccccc3)c(C#N)c(=O)n21`, the Inhibition in test [1] is -0.48%; in test [2], 3.72%; in test [3], -24.16%.
For `O=C(NNCc1c[nH]c2ccccc12)c1cccc2ccccc12`, in that order: 7.23%, 1.53% and -1.11%.
Taken in the same sequence, the figures for `C#CCN(C)c1cc(C)nc(C)n1` were 18.17%, 5.55% and -42.1%.
Taken in the same sequence, the figures for `Cn1cc(C(=O)NN)c2ccccc21` were 3.16%, 4.47% and 7.89%.
For the molecule `NNC(=O)c1cc2ccccc2n1Cc1ccccc1`, the results for the Inhibition in test [1], in test [2] and in test [3] were -14.14%, -0.41% and -2.53%, respectively.
For `CN(C)c1nc(N)c(C#N)cc1C#N`, in that order: 27.85%, 0.31% and -5.23%.
Taken in the same sequence, the figures for `CNN=C1N=C(SCc2ccccc2)SC1=O` were 8.63%, -0.64% and -3.27%.
Taken in the same sequence, the figures for `O=C(N[C@H]1CC[C@H](O)CC1)c1ccccc1` were 10.98%, 2.54% and -38.05%.
For `C/C(Cc1ccccc1)=N/NC(=O)c1c[nH]c2ccc(O)cc12`, the Inhibition in test [1] was found to be 5.8%; in test [2], 0.37%; in test [3], 4.37%.
Regarding `COc1cc(CCC(N)=O)ccc1O`, the Inhibition in test [1] is 11.33%; in test [2], -0.74%; in test [3], -2.02%.
For `Br.C#CCNCC`, in that order: 7.82%, 3.14% and -9.78%.
For the molecule `NNC(=O)C1(NC(=O)c2ccccc2)CC1c1cccc(O)c1` (stereo not given), the Inhibition is 19.56% in test [1], 0.45% in test [2] and -0.7% in test [3].
For `CCOC(=O)C1=C(C)Nc2nc3c(c(N)c2C1c1cccc(OC)c1)CCCC3` (stereo not given), in that order: 2.7%, 5.35% and -90.12%.
Taken in the same sequence, the figures for `NC(=O)N/N=C/c1c[nH]c2ccccc12` were 23.24%, 0.31% and -3.05%.
Taken in the same sequence, the figures for `c1ccc(-c2nc3c4cnn(-c5ccccc5)c4ncn3n2)cc1` were 10.22%, -0.93% and -6.06%.
Consider `N#CC1=C(N)Oc2ccc3ccccc3c2C1c1ccccc1[N+](=O)[O-]` (stereo not given), for which the Inhibition is 9.29% in test [1], 2.32% in test [2] and -44.45% in test [3].
As for `C#CCNc1ccc(Cl)nn1`, the Inhibition in test [1] is 15.08%; in test [2] it was 3.36%; in test [3] it was -43.23%.
Turning to `COc1ccc2c(c1)cc(CO)n2C`, the values for the Inhibition in test [1], in test [2] and in test [3] were 4.36%, 3.54% and -5.23%, respectively.
